The list is not random: actives were taken first. Their share in the collection is about 2.3%.
Granule exo inh – lytic granule exocytosis inhibition; hit rate 0.66% among 360,000; TALL-104 LAMP-1 surface exposure, flow cytometry; cells stimulated with thapsigargin and PMA; inhibition, % at 10 µM;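 active = inhibition above about 55%, limit read from the data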
NTR1 ag – NTR1 (human) agonism. P30989. NTR1-U2OS beta-arrestin-GFP spot imaging, agonist mode. activation, % at 20 µM. hit rate 0.17% among 330,000. AID 493036;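 active = activation at or above 40% of the spot to cytoplasm intensity ratio, with at least 20 cells analyzed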
Beta2AR agonist – activates human beta-2 adrenergic receptor causing internalization. P07550. Am2.2-beta2AR cells, FAP receptor internalization, flow cytometry. response, % (no concentration beside the values). hit rate 0.43% among 340,000;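 active = response above a set limit, near 3 SD of response in nonfluorescent compounds, cut at about 42% in these data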
Target sequence (P07550 whole entry, looked up): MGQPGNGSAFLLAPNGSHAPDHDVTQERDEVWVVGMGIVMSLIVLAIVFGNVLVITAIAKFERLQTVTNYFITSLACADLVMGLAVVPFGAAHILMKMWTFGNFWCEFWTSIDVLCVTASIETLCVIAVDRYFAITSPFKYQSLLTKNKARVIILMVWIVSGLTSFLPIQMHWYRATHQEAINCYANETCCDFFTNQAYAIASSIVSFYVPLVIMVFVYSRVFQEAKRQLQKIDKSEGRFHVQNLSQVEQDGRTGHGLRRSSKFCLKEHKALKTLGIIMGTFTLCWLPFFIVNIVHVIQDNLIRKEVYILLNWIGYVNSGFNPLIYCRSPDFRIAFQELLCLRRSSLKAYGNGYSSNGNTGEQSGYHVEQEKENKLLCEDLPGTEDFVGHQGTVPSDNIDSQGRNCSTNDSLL
HTR2A ag – agonists of mouse serotonin 5-HT2A receptor (HTR2A). P35363. CHO-K1 mHTR2A beta-arrestin complementation, luminescence; percent of 30 µM serotonin response. activation, % at 7.6 µM. hit rate 0.66% among 360,000. AID 624169;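 active = activation above a run cutoff, the mean activation of all tested compounds plus 3 SD, cut at about 14% in these data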
ABHD5 PLIN5 PPI – blocks binding of human ABHD5 to perilipin-5; Q00G26+Q8WTS1; inhibition, % at 4 µM; Split G. princeps luciferase complementation, luminescence, 4 h; hit rate 0.78% among 360,000; AID 602281;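 active = inhibition above the mean inhibition across every tested compound plus 3 SD, cut at about 22% in these data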
Numbers stand for hits; i = inactive; nt = no result given.

SMILES	Granule exo inh	NTR1 ag	Beta2AR agonist	HTR2A ag	ABHD5 PLIN5 PPI
COc1cccc(CN(C)C(=O)COc2ccc(C(=O)c3ccc(Cl)cc3)cc2)c1OC	i	i	i	i	i
COc1ccc(S(=O)(=O)NCc2ccco2)c2ccccc12	i	i	i	i	23
NC(N)=N/N=C/c1ccc(OCc2ccccc2Cl)cc1	i	i	53	i	i
CC(C)c1ccc2[nH]c(O)c(N=NC(=O)c3ccc(CSc4nncn4C)cc3)c2c1	i	i	45	i	i
Cc1cc(=O)oc2c(C)c(OC(C)C(=O)Nc3ccc(N4CCC(C)CC4)cc3)ccc12 (stereo not drawn)	i	i	83	i	i
O=C(NCCCN1CCCC(O)C1)c1cc(COc2ccc(F)cc2F)on1 (stereo not drawn)	i	i	i	i	i
CC1(C)CC(=O)C2=C(C1)OC(N)=C(C#N)C21CCN(Cc2ccccc2)CC1	i	i	i	i	i
O=C(Nc1ccc(Br)cc1)c1cccc(OC(=S)N2CCOCC2)c1	i	i	77	i	i
Cc1cccc(C(=O)OCC(=O)NC(=O)NC2CCCCC2)c1	i	nt	nt	i	i
O=C(NC(=S)Nc1cccc(O)c1)C1CCCCC1	62	i	i	i	i
CN=c1scc(-c2ccccc2F)n1/N=C/c1ccc(O)c(O)c1O	i	nt	101	i	i
C=C1CC(Cn2cc(Br)c(=O)[nH]c2=O)(c2ccc(-c3ccccc3)cc2)OC1=O (stereo not drawn)	i	nt	51	i	54
O=C(NC1=C(Nc2ccc(Cl)cc2)C(=O)c2ccccc2C1=O)c1ccccc1	i	i	i	i	i
CCc1ccc(-c2cn3c(n2)SCC3)cc1	i	i	i	i	i
Cc1ccc(S(=O)(=O)N[C@@H](C)CO)cc1	i	nt	nt	i	i
Cc1cc(C)c(C)c(S(=O)(=O)NC(C(=O)NCCc2ccco2)C(C)C)c1C (stereo not drawn)	i	i	i	i	i
Cc1ccc(/C=N/Nc2cc(C)nc(NCc3ccccc3)n2)cc1	88	i	i	i	i
COc1ccc(-c2cc(C(F)(F)F)nc(S(=O)(=O)CCCC(=O)Nc3cccc(O)c3)n2)cc1OC	i	i	nt	i	23
CCC(Cc1ccccc1)NC(=O)C1CCN(S(=O)(=O)c2ccc3c(c2)CC(C)N3C(C)=O)CC1 (stereo not drawn)	i	i	i	i	i
COc1ccccc1CNC(=O)/C=C/c1ccc(Br)o1	i	i	71	i	i
COc1cc2nc(N(CCCN(C)C)C(=O)c3ccc(S(=O)(=O)N4CCc5ccccc54)cc3)sc2cc1OC	i	i	i	i	i
Nc1c(C(=O)Nc2ccccc2)c2nc3ccccc3nc2n1-c1ccc(O)cc1	i	i	i	i	23
CC1CCCN(S(=O)(=O)c2ccc(NC(=O)CNC3CCCC3)cc2)C1 (stereo not drawn)	i	i	i	i	i
COC(=O)c1ccc(CN2CCC(Oc3cccc(C(=O)N4CCCC4)c3)CC2)cc1	i	i	i	i	i
C[N+](C)=C1SCC(C)(/C=N/O)S1 (stereo not drawn)	108	i	i	i	i
SMILES	Granule exo inh	NTR1 ag	Beta2AR agonist	HTR2A ag	ABHD5 PLIN5 PPI
CCOC(=O)C1=C(O)c2ccccc2C(=O)/C1=C\c1ccc(C)cc1	97	nt	i	i	i
COc1ccc(C2(CNC(=O)/C=C/c3ccco3)CCCC2)cc1OC	i	i	i	i	35
C#CCOCCOCCOCCNc1nc(N2CCN(C(=O)CCCCCCCCCCNC(=O)[C@H](CO)n3cc(CCCSC)nn3)CC2)nc(N2CCN(C(=O)CCCCCCCCCCNC(=O)[C@H](CCCCN)n3cc(CCO)nn3)CC2)n1	i	i	i	i	49
O=Cc1cc(N=Nc2ccccc2Cl)ccc1O	62	i	i	i	i
COc1ccc(OC)c(C2=Nn3c(nnc3-c3ccncc3)SC2)c1	64	i	i	i	i
COc1ccc(C)cc1NC(=O)c1c([N+](=O)[O-])cnn1C	i	i	i	i	i
C(C#CCCCCCCCCC[n+]1ccccc1)#CCCCCCCCCC[n+]1ccccc1	i	nt	i	i	33
COC(=O)C(=C/C=C/c1ccco1)C(=O)OC	i	i	i	i	23
COc1ccccc1N(C)S(=O)(=O)c1ccc(C(=O)N(C)Cc2ccc(Cl)s2)cc1	i	i	i	i	i
CCOC(=O)c1c(C)n(-c2ccc(C)cc2)c2ccc(OCC(O)CN3CCN(C)CC3)cc12 (stereo not drawn)	i	nt	i	i	22
CCCCc1ccc(NC(=S)Nc2ccc(Nc3ccc(OC)cc3)cc2)cc1	i	i	56	i	i
Cc1cc(Cl)ccc1OCC(=O)NC1CCCC1	i	i	i	i	i
c1ccc2c(c1)nc1n2CCN1CCN1CCCC1	i	i	i	i	i
O=C(COc1coc(CN2CCc3ccccc32)cc1=O)Nc1ccccc1	i	i	i	i	i
Cc1ccc(NC(=O)c2ncn(CCCNCCCN(C)C)n2)cc1C	i	nt	i	i	i
CCN(CC)CCN(C(=O)c1ccc2c(c1)CCCC2)c1nc2cc(OC)c(OC)cc2s1	56	i	i	i	i
O=C(C#Cc1ccccc1)c1ccc([N+](=O)[O-])cc1	79	i	69	i	i
COC(=O)[C@]12CCCCC=C1N(CCc1ccc(OC)c(OC)c1)C(=O)[C@H](CC(=O)N1CCCCC1)C2	i	nt	nt	i	i
Cn1c(O)c(/C=N/NC(=O)c2cc3ccccc3cc2O)c2ccccc21	83	i	i	i	i
CCC(C)(C)c1ccc(OCCCC[n+]2cccc(C)c2)c(C(C)(C)CC)c1	i	nt	i	i	23
CN(CC(=O)Nc1ccc(F)c(F)c1F)C(=O)CC1OC(=O)c2ccccc21 (stereo not drawn)	i	i	i	i	i
C#CCOCCOCCOCCNc1nc(N2CCN(C(=O)CCCCCCCCCCNC(=O)Cn3cc(CCCCCN)nn3)CC2)nc(N2CCN(C(=O)CCCCCCCCCCNC(=O)[C@@H](CCSC)n3cc(CCO)nn3)CC2)n1	65	i	75	i	57
Cc1nc(-c2c(-c3ccc(O)cc3O)noc2C(F)(F)F)cs1	i	i	i	i	i
CCN(C(=O)Cn1nc(C(=O)O)c2ccccc2c1=O)C1CCCCC1	i	i	i	i	i
N#Cc1ccc(CN2CCN(C(=O)CCNS(=O)(=O)c3ccc(F)c(Cl)c3)CC2)cc1	i	i	i	49	i

High-throughput results as filed in PubChem BioAssay.
